The record followed here is ChEMBL document CHEMBL1961873, “Compounds: GSK PKIS; Assays: Nanosyn kinase panel” (2012).

Experiment [1] concerns the target Sphingosine kinase 1 (Homo sapiens) (UniProt Q9NYA1). The conditions noted are these: at 1 µM.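 Further: mean SPHK1 inhibition value reported from the GSK PKIS kinase panel screen.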
For experiment [2], the target named is T1, Sphingosine kinase 2 (Homo sapiens) (UniProt Q9NRA0).
T1 sequence (whole entry): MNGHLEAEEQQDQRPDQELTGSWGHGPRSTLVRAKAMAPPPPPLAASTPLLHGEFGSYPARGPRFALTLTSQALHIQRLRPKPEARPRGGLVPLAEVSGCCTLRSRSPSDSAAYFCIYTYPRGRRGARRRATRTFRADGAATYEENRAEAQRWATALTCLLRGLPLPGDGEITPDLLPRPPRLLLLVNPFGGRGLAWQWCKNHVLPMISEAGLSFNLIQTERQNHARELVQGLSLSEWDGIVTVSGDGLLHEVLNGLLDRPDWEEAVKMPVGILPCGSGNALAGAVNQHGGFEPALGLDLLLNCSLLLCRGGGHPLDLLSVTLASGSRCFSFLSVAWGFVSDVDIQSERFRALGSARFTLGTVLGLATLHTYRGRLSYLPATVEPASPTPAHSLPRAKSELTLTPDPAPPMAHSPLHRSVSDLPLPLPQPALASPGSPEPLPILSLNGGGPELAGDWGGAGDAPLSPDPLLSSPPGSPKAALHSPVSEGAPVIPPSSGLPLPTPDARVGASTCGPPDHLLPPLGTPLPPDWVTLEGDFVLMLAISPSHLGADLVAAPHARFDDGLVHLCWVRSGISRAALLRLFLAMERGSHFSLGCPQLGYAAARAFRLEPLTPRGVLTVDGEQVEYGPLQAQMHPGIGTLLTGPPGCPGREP
As to conditions: at 0.1 µM.

Experiment [3] deals with T1, Sphingosine kinase 2 (Homo sapiens). The conditions noted are these: at 1 µM.
The target in experiment [4] is Casein kinase II subunit alpha (Homo sapiens) (UniProt P68400). The conditions noted are these: at 0.1 µM.
The target is the same in experiment [5]. The conditions noted are these: at 1 µM.
The target in experiment [6] is T2, Inhibitor of nuclear factor kappa-B kinase subunit alpha (Homo sapiens) (UniProt O15111).
T2 sequence (whole entry): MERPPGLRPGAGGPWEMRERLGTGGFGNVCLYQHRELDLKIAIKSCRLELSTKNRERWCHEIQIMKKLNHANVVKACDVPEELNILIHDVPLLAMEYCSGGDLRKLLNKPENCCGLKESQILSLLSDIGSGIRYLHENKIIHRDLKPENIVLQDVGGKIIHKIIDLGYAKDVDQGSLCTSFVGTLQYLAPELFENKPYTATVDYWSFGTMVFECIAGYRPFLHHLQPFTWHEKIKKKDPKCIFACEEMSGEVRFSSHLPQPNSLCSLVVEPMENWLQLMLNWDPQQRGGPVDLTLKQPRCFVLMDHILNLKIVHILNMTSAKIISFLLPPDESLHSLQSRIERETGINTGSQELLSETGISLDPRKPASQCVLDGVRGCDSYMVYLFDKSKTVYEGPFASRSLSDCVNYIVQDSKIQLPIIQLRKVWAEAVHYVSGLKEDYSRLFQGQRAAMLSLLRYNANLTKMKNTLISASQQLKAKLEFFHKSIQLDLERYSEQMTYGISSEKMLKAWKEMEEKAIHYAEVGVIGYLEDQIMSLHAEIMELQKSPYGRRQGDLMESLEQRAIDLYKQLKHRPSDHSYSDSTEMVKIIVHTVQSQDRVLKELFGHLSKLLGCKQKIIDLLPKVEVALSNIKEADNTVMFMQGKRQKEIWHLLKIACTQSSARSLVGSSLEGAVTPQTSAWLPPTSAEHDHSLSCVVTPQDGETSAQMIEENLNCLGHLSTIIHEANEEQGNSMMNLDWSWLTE
The conditions noted are these: at 0.1 µM.

In experiment [7] the target is T2, Inhibitor of nuclear factor kappa-B kinase subunit alpha (Homo sapiens). As to conditions: at 1 µM.
In experiment [8] the target is T3, Inhibitor of nuclear factor kappa-B kinase subunit beta (Homo sapiens) (UniProt O14920).
T3 sequence (whole entry): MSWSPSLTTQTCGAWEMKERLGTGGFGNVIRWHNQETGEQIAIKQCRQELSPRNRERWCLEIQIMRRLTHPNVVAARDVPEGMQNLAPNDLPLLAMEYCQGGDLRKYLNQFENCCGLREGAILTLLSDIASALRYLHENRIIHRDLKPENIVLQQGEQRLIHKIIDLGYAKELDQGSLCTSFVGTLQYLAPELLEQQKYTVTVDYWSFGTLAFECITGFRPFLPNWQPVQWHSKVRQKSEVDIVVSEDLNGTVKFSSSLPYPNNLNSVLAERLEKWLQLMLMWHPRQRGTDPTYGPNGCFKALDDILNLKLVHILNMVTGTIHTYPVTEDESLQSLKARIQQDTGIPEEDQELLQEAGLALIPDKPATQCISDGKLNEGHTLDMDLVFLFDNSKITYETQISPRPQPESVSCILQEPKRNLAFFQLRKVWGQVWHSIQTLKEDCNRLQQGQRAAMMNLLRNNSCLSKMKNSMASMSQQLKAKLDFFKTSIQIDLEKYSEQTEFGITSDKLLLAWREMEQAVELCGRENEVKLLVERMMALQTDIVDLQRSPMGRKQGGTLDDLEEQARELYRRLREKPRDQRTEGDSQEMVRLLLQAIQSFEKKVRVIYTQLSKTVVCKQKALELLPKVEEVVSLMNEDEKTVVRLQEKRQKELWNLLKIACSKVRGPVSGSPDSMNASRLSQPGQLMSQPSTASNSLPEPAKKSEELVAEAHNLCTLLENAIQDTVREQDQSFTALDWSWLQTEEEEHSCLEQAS
The conditions noted are these: at 0.1 µM.

In experiment [9] the target is T3, Inhibitor of nuclear factor kappa-B kinase subunit beta (Homo sapiens). As to conditions: at 1 µM.
Experiment [10] concerns the target T4, Inhibitor of nuclear factor kappa-B kinase subunit epsilon (Homo sapiens) (UniProt Q14164).
T4 sequence (whole entry): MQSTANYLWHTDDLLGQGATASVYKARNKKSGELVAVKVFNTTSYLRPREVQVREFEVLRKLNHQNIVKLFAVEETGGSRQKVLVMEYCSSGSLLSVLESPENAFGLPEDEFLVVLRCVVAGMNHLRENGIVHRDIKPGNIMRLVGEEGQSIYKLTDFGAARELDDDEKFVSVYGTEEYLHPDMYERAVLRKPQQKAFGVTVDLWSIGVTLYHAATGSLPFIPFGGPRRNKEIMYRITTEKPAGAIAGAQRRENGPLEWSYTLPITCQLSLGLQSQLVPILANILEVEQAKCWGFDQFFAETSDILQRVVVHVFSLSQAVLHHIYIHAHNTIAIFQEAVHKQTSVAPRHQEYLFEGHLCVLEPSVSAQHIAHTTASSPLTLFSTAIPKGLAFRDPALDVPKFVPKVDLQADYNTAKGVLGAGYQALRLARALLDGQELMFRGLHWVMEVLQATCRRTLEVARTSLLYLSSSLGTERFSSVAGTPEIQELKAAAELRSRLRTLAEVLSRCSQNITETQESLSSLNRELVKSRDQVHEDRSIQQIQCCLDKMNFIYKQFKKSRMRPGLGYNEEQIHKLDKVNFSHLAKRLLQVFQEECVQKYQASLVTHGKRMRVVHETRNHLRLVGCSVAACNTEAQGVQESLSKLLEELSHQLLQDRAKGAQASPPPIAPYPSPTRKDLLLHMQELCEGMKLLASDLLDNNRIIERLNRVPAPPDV
The conditions noted are these: at 0.1 µM.

The target in experiment [11] is T4, Inhibitor of nuclear factor kappa-B kinase subunit epsilon (Homo sapiens). As to conditions: at 1 µM.
For experiment [12], the target named is T5, Serine/threonine-protein kinase Nek1 (Homo sapiens) (UniProt Q96PY6).
T5 sequence (whole entry): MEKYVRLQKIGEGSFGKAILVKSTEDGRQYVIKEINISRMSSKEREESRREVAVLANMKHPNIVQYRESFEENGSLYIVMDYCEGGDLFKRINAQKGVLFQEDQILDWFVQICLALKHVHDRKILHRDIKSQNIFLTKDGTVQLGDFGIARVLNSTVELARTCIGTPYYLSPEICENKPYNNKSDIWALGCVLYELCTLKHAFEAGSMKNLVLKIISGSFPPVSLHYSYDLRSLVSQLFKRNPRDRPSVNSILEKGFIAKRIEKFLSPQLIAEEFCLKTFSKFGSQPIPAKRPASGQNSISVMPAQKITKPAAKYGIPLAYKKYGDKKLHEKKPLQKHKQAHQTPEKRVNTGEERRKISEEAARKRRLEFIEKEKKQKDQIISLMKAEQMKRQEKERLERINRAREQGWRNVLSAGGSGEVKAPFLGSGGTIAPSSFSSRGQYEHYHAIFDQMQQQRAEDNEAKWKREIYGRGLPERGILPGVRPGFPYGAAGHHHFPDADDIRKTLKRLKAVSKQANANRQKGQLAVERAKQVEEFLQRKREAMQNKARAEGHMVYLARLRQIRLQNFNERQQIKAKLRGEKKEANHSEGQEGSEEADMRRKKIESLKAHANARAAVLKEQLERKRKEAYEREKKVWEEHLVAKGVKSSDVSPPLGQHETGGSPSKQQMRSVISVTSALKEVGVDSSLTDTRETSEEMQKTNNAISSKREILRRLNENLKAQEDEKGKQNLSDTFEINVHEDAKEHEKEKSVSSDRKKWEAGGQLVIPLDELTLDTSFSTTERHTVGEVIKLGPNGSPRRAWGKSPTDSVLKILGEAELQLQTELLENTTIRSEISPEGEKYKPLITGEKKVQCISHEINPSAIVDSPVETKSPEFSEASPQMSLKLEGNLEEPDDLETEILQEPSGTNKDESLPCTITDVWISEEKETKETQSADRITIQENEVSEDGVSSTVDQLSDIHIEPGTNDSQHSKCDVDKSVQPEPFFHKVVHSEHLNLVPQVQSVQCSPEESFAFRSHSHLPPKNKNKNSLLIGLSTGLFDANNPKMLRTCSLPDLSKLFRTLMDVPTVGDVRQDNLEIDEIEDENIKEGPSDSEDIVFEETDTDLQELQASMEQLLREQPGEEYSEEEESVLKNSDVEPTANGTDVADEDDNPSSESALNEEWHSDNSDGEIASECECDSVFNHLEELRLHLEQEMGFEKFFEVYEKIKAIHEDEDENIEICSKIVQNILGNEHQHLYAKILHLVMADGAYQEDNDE
As to conditions: at 0.1 µM.

Experiment [13] has as its target T5, Serine/threonine-protein kinase Nek1 (Homo sapiens). The conditions noted are these: at 1 µM.
For experiment [14], the target named is T6, Serine/threonine-protein kinase Nek2 (Homo sapiens) (UniProt P51955).
T6 sequence (whole entry): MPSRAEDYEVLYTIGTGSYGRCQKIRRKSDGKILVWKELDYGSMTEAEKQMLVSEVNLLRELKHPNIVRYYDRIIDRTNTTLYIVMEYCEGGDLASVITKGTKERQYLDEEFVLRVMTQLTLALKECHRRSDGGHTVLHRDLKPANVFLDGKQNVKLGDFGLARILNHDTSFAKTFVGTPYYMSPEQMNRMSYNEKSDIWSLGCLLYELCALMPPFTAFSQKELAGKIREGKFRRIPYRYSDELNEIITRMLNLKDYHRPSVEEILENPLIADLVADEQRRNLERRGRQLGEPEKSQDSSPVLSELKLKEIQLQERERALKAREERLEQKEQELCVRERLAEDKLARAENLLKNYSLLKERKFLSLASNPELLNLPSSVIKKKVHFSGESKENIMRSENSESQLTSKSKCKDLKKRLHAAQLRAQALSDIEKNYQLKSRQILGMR
As to conditions: at 0.1 µM.

Experiment [15] deals with T6, Serine/threonine-protein kinase Nek2 (Homo sapiens). The conditions noted are these: at 1 µM.
Experiment [16] deals with Serine/threonine-protein kinase Nek6 (Homo sapiens) (UniProt Q9HC98). As to conditions: at 0.1 µM.
The target is the same in experiment [17]. As to conditions: at 1 µM.
Experiment [18] deals with Serine/threonine-protein kinase Nek7 (Homo sapiens) (UniProt Q8TDX7). As to conditions: at 0.1 µM.
Experiment [19] shares this target. As to conditions: at 1 µM.
Experiment [20] addresses T7, Serine/threonine-protein kinase Nek9 (Homo sapiens) (UniProt Q8TD19).
T7 sequence (whole entry): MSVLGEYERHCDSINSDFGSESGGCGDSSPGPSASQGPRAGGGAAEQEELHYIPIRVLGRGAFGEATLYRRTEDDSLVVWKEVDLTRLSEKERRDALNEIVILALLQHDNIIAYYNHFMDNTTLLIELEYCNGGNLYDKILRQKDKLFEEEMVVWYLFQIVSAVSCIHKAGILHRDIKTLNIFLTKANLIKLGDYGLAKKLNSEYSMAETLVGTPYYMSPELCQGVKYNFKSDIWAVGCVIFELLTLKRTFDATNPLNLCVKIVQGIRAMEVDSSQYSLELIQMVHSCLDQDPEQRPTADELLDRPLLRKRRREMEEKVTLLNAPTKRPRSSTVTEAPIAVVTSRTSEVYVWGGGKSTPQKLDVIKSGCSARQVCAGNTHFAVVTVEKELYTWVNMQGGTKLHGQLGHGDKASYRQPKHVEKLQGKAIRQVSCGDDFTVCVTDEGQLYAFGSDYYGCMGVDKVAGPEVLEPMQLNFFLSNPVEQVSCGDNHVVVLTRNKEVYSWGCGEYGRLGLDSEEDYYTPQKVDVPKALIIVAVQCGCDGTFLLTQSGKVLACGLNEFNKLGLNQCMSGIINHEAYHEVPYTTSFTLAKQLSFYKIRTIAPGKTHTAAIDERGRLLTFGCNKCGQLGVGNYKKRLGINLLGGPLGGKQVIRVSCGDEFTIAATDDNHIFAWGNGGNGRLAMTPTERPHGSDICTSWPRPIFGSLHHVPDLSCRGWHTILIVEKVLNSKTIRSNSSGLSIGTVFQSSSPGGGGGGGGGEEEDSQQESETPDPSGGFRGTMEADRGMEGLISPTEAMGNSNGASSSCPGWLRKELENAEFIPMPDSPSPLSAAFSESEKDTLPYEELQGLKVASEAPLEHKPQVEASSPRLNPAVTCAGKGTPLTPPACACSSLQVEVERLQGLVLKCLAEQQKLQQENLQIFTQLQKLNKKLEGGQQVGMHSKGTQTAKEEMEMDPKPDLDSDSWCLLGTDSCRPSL
The conditions noted are these: at 0.1 µM.

Sequence of Casein kinase II subunit alpha (Homo sapiens) (P68400 whole entry, looked up): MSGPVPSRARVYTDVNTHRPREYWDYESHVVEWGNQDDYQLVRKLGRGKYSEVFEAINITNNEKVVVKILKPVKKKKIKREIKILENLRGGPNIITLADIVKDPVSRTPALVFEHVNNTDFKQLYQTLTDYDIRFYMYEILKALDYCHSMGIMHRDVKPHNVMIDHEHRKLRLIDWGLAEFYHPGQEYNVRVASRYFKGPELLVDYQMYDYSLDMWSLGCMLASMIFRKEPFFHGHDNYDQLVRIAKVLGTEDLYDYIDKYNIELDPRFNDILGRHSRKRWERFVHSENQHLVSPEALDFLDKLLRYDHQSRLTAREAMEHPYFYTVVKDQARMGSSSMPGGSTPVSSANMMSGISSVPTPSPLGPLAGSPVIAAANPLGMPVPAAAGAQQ
Sequence of Serine/threonine-protein kinase Nek7 (Homo sapiens) (Q8TDX7 whole entry, looked up): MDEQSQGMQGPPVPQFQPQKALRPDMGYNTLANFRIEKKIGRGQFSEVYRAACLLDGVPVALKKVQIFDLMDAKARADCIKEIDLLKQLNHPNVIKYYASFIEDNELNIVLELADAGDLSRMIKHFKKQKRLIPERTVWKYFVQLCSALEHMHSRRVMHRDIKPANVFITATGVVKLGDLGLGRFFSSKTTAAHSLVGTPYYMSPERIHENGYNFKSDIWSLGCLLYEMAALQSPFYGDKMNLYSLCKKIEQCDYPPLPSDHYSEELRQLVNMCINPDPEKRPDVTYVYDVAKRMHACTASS
Sequence of Serine/threonine-protein kinase Nek6 (Homo sapiens) (Q9HC98 whole entry): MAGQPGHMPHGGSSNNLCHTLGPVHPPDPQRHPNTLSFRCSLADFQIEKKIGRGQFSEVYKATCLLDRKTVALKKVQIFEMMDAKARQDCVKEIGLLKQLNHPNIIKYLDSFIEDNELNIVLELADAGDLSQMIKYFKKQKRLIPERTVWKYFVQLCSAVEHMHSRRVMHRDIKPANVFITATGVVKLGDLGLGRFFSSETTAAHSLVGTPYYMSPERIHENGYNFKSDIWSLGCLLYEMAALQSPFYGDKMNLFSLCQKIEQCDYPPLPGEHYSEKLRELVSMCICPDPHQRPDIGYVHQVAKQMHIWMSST
Sequence of Sphingosine kinase 1 (Homo sapiens) (Q9NYA1 whole entry): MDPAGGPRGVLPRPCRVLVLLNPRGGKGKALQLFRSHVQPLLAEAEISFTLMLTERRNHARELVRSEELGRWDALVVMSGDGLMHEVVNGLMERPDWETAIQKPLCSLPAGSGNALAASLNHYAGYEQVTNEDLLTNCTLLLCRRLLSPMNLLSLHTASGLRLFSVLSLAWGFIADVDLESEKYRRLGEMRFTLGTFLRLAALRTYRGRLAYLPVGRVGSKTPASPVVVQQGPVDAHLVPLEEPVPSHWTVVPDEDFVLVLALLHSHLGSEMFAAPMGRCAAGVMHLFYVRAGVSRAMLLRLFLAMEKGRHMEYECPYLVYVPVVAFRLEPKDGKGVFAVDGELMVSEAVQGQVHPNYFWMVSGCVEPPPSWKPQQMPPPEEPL

By inhibition is commonly meant the relative decrease from the control value, in per cent. With `CCn1c(-c2nonc2N)nc2c(C#CC(C)(C)O)ncc(OC[C@@H]3CCCN3)c21`, the inhibition in experiment [1] is 1.85%; in experiment [2], 1.65%; in [3] it was 0%; in [4], 13.9%; in experiment [5], -1.67%; in experiment [6], 7.49%. In addition, the inhibition in [7] is -0.05%; in experiment [8], 4.75%; in experiment [9], 4.4%; in experiment [10], 89.6%; in [11] it was 98.7%; in [12] it was 0.01%. Moreover, the inhibition in experiment [13] is 0.55%; in experiment [14] it was 0.12%; in experiment [15] it was 0.91%; in [16], 1.04%; in [17], 0.79%; in [18], -0.99%. Also, the inhibition in [19] was -0.58%; in experiment [20], -1.1%.
